# In PubChem BioAssay (NCI):
# The panel holds about 79,000 compounds, 15% with a hit somewhere; the sample as a whole holds those more often. Values without a mark were called inactive. Active and inactive are the calls of the source. Cut-off read from the data, not from the text of the source: active = growth inhibition above about 70%; inactive = the rest.
# Assay: NCI Yeast Anticancer Drug Screen. Data for the sgs1 mgt1 strain (AID 161);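 note: 0% = growth of cultures given vehicle only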
# Details: S. cerevisiae sgs1 mgt1 strain, at 50.0 µM (retest, dose inferred, filed as 5.0), hits give high values
# Summary of the method: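 Percent growth inhibition was derived by comparing compound-exposed mutant yeast with vehicle-exposed cultures. The strain carries alterations in DNA damage repair.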
row,Compound,growth inhibition
1,NC1=NC2=C(CCCC2)C(c2cccs2)S1 (stereo not drawn),87% (active)
2,CCC(C)(C)NCCCCCNc1cc(OC)cc2cccnc12,22%
3,C/C(=N\NC(=S)Nc1ccc([N+](=O)[O-])cc1)c1nc2ncccc2[nH]1,70% (active)
4,COC(=O)c1ccc(SCC(=O)c2ccc([N+](=O)[O-])o2)cc1,81% (active)
5,CCCCCCCCCCCC(=O)OCCOP(=O)(OCC)OCC,99% (active)
6,COc1cccc2c1S(=O)(=O)C(c1ccccc1)=CC2=O,99% (active)
7,CC(C)(C)c1ccc(-n2c3nc(=O)n(-c4ccccc4C(F)(F)F)c(=O)c-3cc3ccccc32)cc1,98% (active)
8,NC(=O)C1C(=O)c2cccc3c2C1(Br)C(Br)CCC3 (stereo not drawn),100% (active)
9,COC(=O)/C(=C/C=C(c1ccccc1)c1ccccc1)N(C(C)=O)C(C)=O,67%
10,Cc1ccc(C2COc3cc(O)c(O)cc3C2)cc1 (stereo not drawn),99% (active)
11,COc1cc(C2=NCCO2)cc(OC)c1OC,-60%
12,CCOc1ccccc1C(=O)Oc1cccc(C)c1,12%
13,CC(=O)OC1=Cc2ccccc2C(c2ccccc2)c2ccccc21 (stereo not drawn),18%
14,C#C[C@]1(OC(C)=O)CC[C@H]2[C@@H]3CCC4=CC(=O)CC[C@@H]4[C@H]3CC[C@@]21C,29%
15,COc1ccc(CC2=CC(=O)C(=O)C=C2C)cc1,39%
16,S=c1[nH]c2ccc(Br)cc2c(=S)n1-c1ccccc1,24%
17,CC1(C)OC2C(COC(c3ccccc3)(c3ccccc3)c3ccccc3)OC(n3cnc4c(N)ncnc43)C2O1 (stereo not drawn),92% (active)
18,O=[N+]([O-])c1cnc(F)c(Br)c1,99% (active)
19,C=C(C#N)C(=O)OCC(CC)CC.C=C(C#N)C(=O)OCC(CC)CC.CS(C)=O.CS(C)=O.Nc1c(N=Nc2ccc(-c3ccc(N=Nc4cc(S(=O)(=O)[O-])c5ccccc5c4N)cc3)cc2)cc(S(=O)(=O)[O-])c2ccccc12.[Pt+2],97% (active)
20,CCCCCCCCCCS(=O)(=O)Nc1ccc(C(=O)NN)cc1,82% (active)
21,COC(=O)c1ccc(C)cc1CC1Cc2cc(C)ccc2C1=O (stereo not drawn),68%
22,COc1ccc(C2c3cc4c(cc3OC(N3CCOCC3)C2C)OCO4)c(OC)c1 (stereo not drawn),79% (active)
23,C/C(=C/C(=O)N1c2ccccc2CC1c1c[nH]c2ccccc12)C(=O)O (stereo not drawn),33%
24,CCc1c(-c2ccccc2)c(CN2CCCCC2)c2ccccn12,37%
25,Clc1ccc(CN2COc3c(ccc4cccnc34)C2)c(Cl)c1,98% (active)
26,Cc1[nH]c2ccccc2c1/C=C1/CCCCCCC1=O,66%
27,CCOC(=O)c1ccc(NC(=O)O/N=C(/Cl)CC)cc1,75% (active)
28,COC1OC(COC(=O)c2ccccc2)CC1F (stereo not drawn),-13%
